Reference: PubChem BioAssay (NCATS)
Records with an inconclusive call do not appear. Entries that show only a call come without a potency. A number with no mark means an inactive call. Activity calls are given as the source filed them. Calls come from the whole dose curve; as a rule, active = well fitted inhibition curve with a large enough effect; inconclusive = small, poorly fitted or top-dose-only effect; inactive = no such curve, though single readings can be large or run the other way.

Legend:
[1] = test system: Zika virus NS2B-NS3 protease (unlinked complex); experiment: Primary screen GU Rhodamine qHTS for Zika virus inhibitors: Unlinked NS2B-NS3 protease assay (AID 1347159); settings: Recombinant ZIKV NS2B-NS3 protease, Rhodamine110 substrate fluorescence; series mostly up to 107 µM; note: nearly all actives have a fitted effect of over 60% in size
Method in brief: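 Compounds, tested up to 114 microM, were incubated for 15 minutes with 25 nM unlinked NS2B-NS3 protease at pH 8.0. Cleavage of 1.5 microM Rhodamine110 substrate was then followed by fluorescence for 15 minutes.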

[2] = test system: Zika virus NS2B-NS3 protease (linked construct); experiment: Primary screen NINDS Rhodamine qHTS for Zika virus inhibitors (AID 1347160); settings: purified NS2B-NS3 protease, Rhodamine110 substrate fluorescence; series mostly up to 33.1 µM; note: nearly all actives have a fitted effect of over 55% in size
Method in brief: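 Percent inhibition, normalized to uninhibited and enzyme-free controls, is fitted to a 4-parameter Hill equation. Fluorescence change comes from a 15-min cleavage of 1.5 microM bis-peptide Rhodamine110 substrate by 25 nM linked NS2B-NS3 at room temperature.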
Potency is the fitted concentration of half-maximal effect.

COc1ccc(-c2ccn(CC[C@](C)(C(=O)NO)S(C)(=O)=O)c(=O)c2)c(F)c1 was tested, and the Potency [1] was “inactive” and the Potency [2] was “inactive”.
With CC(=O)O[C@@H](C[C@@H]1C=C(C)C(=O)O1)[C@H](C)[C@H]1CCC2[C@@]3(C)CC[C@H](O[C@@H]4O[C@H](CO)[C@@H](O)[C@H](O)[C@H]4O[C@@H]4O[C@@H](C)[C@H](O)[C@@H](O)[C@H]4O)C(C)(C)C3CC[C@@]2(C)[C@@]12COC(=O)C2 (some centres not stated) the Potency [1] was “inactive” and the Potency [2] was “inactive”.
With O=C(Nc1cc(-c2ccccc2)nn1-c1ccccc1)c1ccc([N+](=O)[O-])cc1 the Potency [1] was “inactive” and the Potency [2] was “inactive”.
For CC1=C[C@@H]2[C@H]3[C@@H]4O[C@@](C)(CC[C@H]4O)[C@H]3CC(=O)[C@]23C(=O)N[C@@H](CC(C)C)[C@@H]3[C@@H]1C, the Potency [1] was “inactive” and the Potency [2] was “inactive”.
In the case of C=C(CCO[C@@H]1O[C@H](CO)[C@@H](O)[C@H](O)[C@H]1O)C(=O)O, the Potency [1] is reported as “inactive” and the Potency [2] is reported as “inactive”.
With NC[C@@H]1O[C@@H](O[C@@H]2[C@@H](O[C@@H]3O[C@H](CO)[C@@H](O)[C@H]3O)[C@H](O)[C@@H](N)C[C@H]2N)[C@@H](N)[C@H](O)[C@H]1O the activity change, negative = inhibition [1] was 6.33% [at 19.1 µM] and the Potency [2] was “inactive”.
For COC(=O)C[C@@H]1C(C(=O)O)=CO[C@@H](O[C@@H]2O[C@H](CO)[C@@H](O)[C@H](O)[C@H]2O)/C1=C\COC(=O)/C=C/c1ccc(O)c(OC)c1, the Potency [1] was “inactive” and the Potency [2] was “inactive”.
With COc1cc(O)c2c(c1Cl)CC(C)OC2=O (configuration not stated) the Potency [1] was “inactive” and the Potency [2] was “inactive”.
CC(=O)c1[nH]cc(CCC(=O)O)c1CC(=O)O was tested, and the Potency [1] was “inactive” and the Potency [2] was “inactive”.
O=C(O)CC1CCC(c2ccc(NC(=O)c3nnc(Nc4ccc(F)c(F)c4)o3)cc2)CC1 (configuration not stated) was tested, and the Potency [1] was 14.1 µM (active) and the Potency [2] was 14.1 µM (active).
In the case of CC1(C)CC[C@]2(C(=O)O[C@@H]3O[C@H](CO)[C@@H](O)[C@H](O)[C@H]3O)CC[C@]3(C)C(=CCC4[C@@]5(C)C[C@H](O)[C@H](O[C@@H]6OC[C@@H](O)[C@H](O)[C@H]6O)[C@@](C)(CO)C5CC[C@]43C)C2C1 (some centres not stated), the Potency [1] is reported as “inactive” and the Potency [2] is reported as “inactive”.
In the case of CC(=O)O[C@H]1C[C@@H](O)C(C)(C)C2C[C@@H](OC(C)=O)[C@]3(C)C(CC[C@@]4(C)[C@H](c5ccoc5)OC(=O)[C@H]5O[C@]543)[C@]21C (some centres not stated), the Potency [1] is reported as “inactive” and the Potency [2] is reported as “inactive”.
In the case of O=C(O)c1ccncc1Nc1nn(CCN2CCC(F)(F)CC2)c2ccc(F)cc12, the Potency [1] is reported as “inactive” and the Potency [2] is reported as “inactive”.
With CSCC1OC(n2cnc3c(N)ncnc32)C(O)C1O (configuration not stated) the Potency [1] was “inactive” and the Potency [2] was “inactive”.
With COc1cc(C(=O)OC[C@H]2O[C@@H](OC(C)(C)C(=O)O)[C@H](O)[C@@H](O)[C@@H]2O)cc(OC)c1O the Potency [1] was “inactive” and the Potency [2] was “inactive”.
With CC(C)NC(=O)c1ccc(C#Cc2ccncc2)cn1 the Potency [1] was “inactive” and the Potency [2] was “inactive”.
In the case of CC1(C)CC[C@]2(C(=O)O)[C@H](O)C[C@]3(C)C(=CCC4[C@@]5(C)CC[C@H](O[C@@H]6OC[C@@H](O)[C@H](O)[C@H]6O)[C@@](C)(C(=O)O)C5CC[C@]43C)[C@@H]2C1 (some centres not stated), the Potency [1] is reported as “inactive” and the Potency [2] is reported as “inactive”.
With C/C=C(\C)C(=O)OC[C@H]1O[C@@H](O[C@H]2[C@@H](O[C@H]3O[C@H](COC(=O)/C(C)=C/C)[C@@H](O)[C@H](O)[C@H]3O[C@@H]3O[C@H](CO)[C@@H](O)[C@H](OC(=O)/C(C)=C/C)[C@H]3O)O[C@H](COC(=O)/C(C)=C/C)[C@@H](O)[C@@H]2O)[C@H](O)[C@@H](O)[C@@H]1O the Potency [1] was “inactive” and the Potency [2] was “inactive”.
C=C1C[C@H](O)[C@@H](O)[C@@]2(C)C1[C@@H](O)[C@H]1OC(=O)C3[C@@H](C)[C@@H](O)[C@H](O)C2[C@]31C (some centres not stated) was tested, and the Potency [1] was “inactive” and the Potency [2] was “inactive”.
In the case of CC1(C)CCC2(C(=O)O)C(O)CC3(C)C(=CCC4C5(C)CCC(OC6OC(CO)C(O)C(O)C6OC6OC(CO)C(O)C(O)C6OC6OCC(O)(CO)C6O)C(C)(C)C5CCC43C)C2C1 (configuration not stated), the Potency [1] is reported as “inactive” and the Potency [2] is reported as “inactive”.
C/C=C(/C)C(=O)OC1C2OC2C2(CO2)C2C3OC(=O)C(C)C3CCC12C (configuration not stated) was tested, and the Potency [1] was “inactive” and the Potency [2] was “inactive”.
In the case of C/C=C(/C)C(=O)OC1C(OC(C)=O)C23C(O)OC4(CCC5C6(C)CCC(OC7OC(C(=O)O)C(O)C(OC8OC(CO)C(O)C(O)C8OC8OC(C)C(O)C(O)C8OC8OCC(O)C(O)C8O)C7OC7OC(CO)C(O)C(O)C7O)C(C)(C)C6CCC5(C)C4(C)CC2OC(C)=O)C3CC1(C)C (configuration not stated), the activity change, negative = inhibition [1] is reported as -1.79% [at 19.1 µM] and the Potency [2] is reported as “inactive”.
In the case of CC[C@H]1OC(=O)[C@H](C)C(=O)[C@H](C)[C@@H](OC2O[C@H](C)C[C@H](N(C)C)[C@H]2O)[C@@H](C)C[C@@H](C)C(=O)/C=C/[C@]1(C)O (some centres not stated), the Potency [1] is reported as “inactive” and the Potency [2] is reported as “inactive”.
With C/C(CO)=C1/CCC23COC(C2)C(O)(C(=O)O)CCC13 (configuration not stated) the Potency [1] was “inactive” and the Potency [2] was “inactive”.
With CC(C)[C@](O)(c1ccc2cc(OC(F)F)c(OC(F)F)cc2c1)c1cn[nH]n1 the Potency [1] was “inactive” and the Potency [2] was “inactive”.
With C=C[C@@]1(C)CCC2=C([C@H]1OC(C)=O)[C@H](OC(C)=O)CC1[C@](C)(C(=O)OC)CC[C@H](OC(C)=O)[C@]21C (some centres not stated) the Potency [1] was “inactive” and the Potency [2] was “inactive”.
For COc1ccccc1N1CCN(CCCCNC(=O)c2ccc(-c3cscn3)cc2)CC1, the Potency [1] was “inactive” and the Potency [2] was “inactive”.
In the case of C/C=C(\C)C(=O)OCC1OC(OC2OC(CO)C(O)C(O)C2O)C(O)C(O)C1O (configuration not stated), the Potency [1] is reported as “inactive” and the Potency [2] is reported as “inactive”.
For CN1CCN(C(=O)c2cc3cc(Cl)ccc3[nH]2)CC1, the Potency [1] was “inactive” and the Potency [2] was “inactive”.
In the case of C=C(CO)C(=O)O[C@H]1C[C@@]23O[C@@H]2CC/C(=C/[C@H]2OC(=O)C(=C)[C@H]12)CO[C@H]3O, the Potency [1] is reported as “inactive” and the Potency [2] is reported as “inactive”.
For O=C(/C=C/c1ccccc1)O[C@@H]1[C@@H](CO)O[C@@](CO)(O[C@H]2O[C@H](CO)[C@@H](O)[C@H](O)[C@H]2O)[C@H]1O, the Potency [1] was “inactive” and the Potency [2] was “inactive”.
For FC(F)(F)c1nnc2c(Sc3ccccc3)nc3ccc(Cl)cc3n12, the Potency [1] was “inactive” and the Potency [2] was “inactive”.
With H-DPPDPDRFYGMM-NH2 the Potency [1] was “inactive” and the Potency [2] was “inactive”.
CCC/C=C1\OC(=O)C2=C1CCC(O)C2O (configuration not stated) was tested, and the Potency [1] was “inactive” and the Potency [2] was “inactive”.
Work on O=C(O)[C@H]1Cc2ccccc2CN1 yielded an activity change, negative = inhibition [1] of -0.45% [at 11.5 µM] and an activity change, negative = inhibition [2] of 20.2% [at 4.91 µM].
For CCOC(=O)C(CCc1ccccc1)NC(C)C(=O)N1Cc2ccccc2CC1C(=O)O (configuration not stated), the Potency [1] was “inactive” and the Potency [2] was “inactive”.
